# Most compounds without a hit are left out; they make up all but 27% or so of the library.
# Cav3 T inh: Cav3.2 calcium influx blockers – cell-based, Fluo-4 calcium fluorescence, FDSS, MLSMR library, primary screen. Voltage-dependent T-type calcium channel subunit alpha-1H (Homo sapiens), O95180. Cav3.2-expressing cells; active compounds read low. B-score at 10 µM. 100,000 tested, 4% active. AID 449739, 2010;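 active = single-dose well whose peak fluorescence ratio is a statistical outlier from its plate by either plate-standardised score or position-corrected B-score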
# CYP2C19 act: human CYP2C19 activators, primary screen, biochemical, luminescence; recombinant CYP2C19, luciferin-H EGE luminescence; active compounds read high; 0 = fully inhibited enzyme, 1 = untreated enzyme; AID 1025, 2008; 96,000 tested, under 10 active; activation factor at 5 µM; Cytochrome P450 2C19 (Homo sapiens), P33261;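 active = activation factor of at least 2 at 5 µM in the primary screen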;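 note: 0 = wells with 2.5 mM tranylcypromine and 1 = vehicle-only wells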
# Target sequence (P33261 whole entry, looked up): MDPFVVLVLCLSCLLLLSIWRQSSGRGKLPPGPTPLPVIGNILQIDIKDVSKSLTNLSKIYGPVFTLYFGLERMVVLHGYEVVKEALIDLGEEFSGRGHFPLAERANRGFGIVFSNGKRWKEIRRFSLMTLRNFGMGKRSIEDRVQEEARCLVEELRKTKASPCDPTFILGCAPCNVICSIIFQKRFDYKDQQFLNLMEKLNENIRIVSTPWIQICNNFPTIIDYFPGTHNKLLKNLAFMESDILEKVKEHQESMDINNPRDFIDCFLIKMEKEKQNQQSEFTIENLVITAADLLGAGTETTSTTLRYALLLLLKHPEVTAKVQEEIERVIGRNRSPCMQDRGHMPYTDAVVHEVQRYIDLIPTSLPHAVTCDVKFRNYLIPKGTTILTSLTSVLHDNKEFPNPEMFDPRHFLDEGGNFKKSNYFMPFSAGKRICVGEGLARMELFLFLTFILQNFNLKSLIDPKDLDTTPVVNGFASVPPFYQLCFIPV
# CYP2C9 activ: human CYP2C9 activators, primary screen, biochemical, luminescence; Cytochrome P450 2C9 (Homo sapiens), P11712; recombinant CYP2C9, luciferin-H conversion; active compounds read high; factor 1 = untreated enzyme, 0 = blocked; activation factor at 5 µM; 96,000 tested, 1.4% active; AID 1024, 2008;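 active = activation factor of 2 or more for CYP2C9 at a 5 µM dose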;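 note: 0 = sulfaphenazole-blocked wells and 1 = vehicle-only wells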
# CYP2C19 inh: blockers of cytochrome P450 2C19 activity – biochemical, luminescence, ADME assay, primary screen. P33261. CYP2C19 Supersomes, luciferin-H EGE luminescence, 30 min. inhibition, % at 5 µM. 96,000 tested, 21% active;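 active = CYP2C19 inhibition above a set limit at 5 µM in the primary screen, cut at about 50% in these data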;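 note: plate controls were negative control wells for no effect and 2.5 mM tranylcypromine positive control for full effect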
# CYP2C9 inh: blockers of cytochrome P450 2C9 activity – biochemical, luminescence, ADME assay, primary screen | CYP2C9 Supersomes, luciferin-H conversion | inhibition, % at 5 µM | 96,000 tested, 20% active;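 active = blocking of liver enzyme CYP2C9 beyond about 50% at 5 µM, limit read from the data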
# Numbers without * were called inactive; · = no result given.
SMILES,Cav3 T inh,CYP2C19 act,CYP2C9 activ,CYP2C19 inh,CYP2C9 inh
Cc1sc2ncnc(OCC(=O)NCc3cccs3)c2c1C,0.57,·,·,·,·
CC1=C(CC[C@@H](C)CO)OC2CC3C4CCC5CC(O)CCC5(C)C4CC(=O)C3(C)C12 (stereo partly drawn),-3.6,·,·,·,·
COc1ccc(C)cc1NC(=O)c1nnn(CCc2ccccc2)c1N,-0.027,0.9,1.2,8,-23
O=C1CN(C(=O)c2ccco2)C(c2ccccc2)c2cc(Cl)ccc2N1 (stereo not drawn),-0.39,0.4,0.3,59*,71*
COC(=O)c1c(C(=O)OC)c(C)n(Cc2cccnc2)c1C,1.9,0.7,0.5,28,51*
CCCCNC(=O)C(c1ccc(-c2ccccc2)cc1)N(CCN1CCOCC1)C(=O)CCCCCN1C(=O)NC(c2ccc([N+](=O)[O-])cc2)C(C(=O)OCc2ccccc2)=C1C (stereo not drawn),-0.74,·,·,·,·
CCN(C(=O)c1cc2cccc(OC)c2oc1=O)c1ccccc1,1.5,0.6,1.2,40,-20
Cc1c(CCO)c(=O)n(-c2ccccc2)n1S(=O)(=O)c1ccc(Cl)cc1,0.14,0.3,0.5,70*,47
O=C(Nc1cccc(C(F)(F)F)c1)c1ccc2nc(N3C(=O)CCC3=O)sc2c1,0.76,0.9,1.1,12,-9
O=c1c2c(-c3ccccc3)csc2ncn1/N=C/c1c2ccccc2cc2ccccc12,-1.8,0.8,0.2,15,85*
CSCCC1C(C#N)=C(N)Oc2n[nH]c(-c3cccs3)c21 (stereo not drawn),0.74,0.6,0.4,37,55*
OCc1nc2ccccc2n1CCCOc1ccccc1,-2.6,0.5,1,53*,1
Cc1ccc(-c2ccc(CCC(=O)O)n2Cc2ccco2)cc1,-1.2,0.7,0.4,32,57*
CCOc1cc(CNCCc2ccc(S(N)(=O)=O)cc2)ccc1OCc1ccc(Cl)cc1,2,0.5,0.6,54*,35
O=C(CC(C(=O)N1CCc2ccccc21)n1ccnc1)N1CCc2ccccc2C1 (stereo not drawn),·,0.3,0.5,73*,50
O=C(c1cc2ccccc2o1)N1CCCCCC1,-0.63,·,·,·,·
O=C(c1cc(-c2cccs2)on1)N1CCN(c2ccccc2)CC1,·,0.4,0.3,63*,72*
N/C(COc1ccccc1)=N\NC(=O)c1cccnc1Oc1ccccc1,0.13,0.6,1,37,-3
O=C(COC(=O)c1ccc(Br)o1)NCc1cccs1,0.02,0.3,0.8,67*,20
CCOC(=O)c1c(C2COc3ccccc3O2)csc1NC(=O)c1ccco1 (stereo not drawn),-1.2,1,0.5,-4,48
O=C(CSc1nc(C2CCCCC2)n(-c2ccccc2)n1)NCCN1C(=O)CSC1=O,-0.63,0,0,95*,98*
O=S(=O)(Nc1ccc2c(c1)nc1n2CCN(Cc2ccccc2)C1)c1ccccc1,-0.17,·,·,·,·
O=S(=O)(NCCc1cn2ccccc2n1)c1ccc2c(c1)OCCO2,0.02,0.3,1.2,70*,-18
COc1ccc(OC)c(C(O)c2nc3ccccc3n2C(C)C)c1 (stereo not drawn),-0.83,0.3,0.6,74*,37
Cc1cc2c(cc1C)NC(c1nc3ccccc3[nH]1)C1=C(CC(C)(C)CC1=O)N2 (stereo not drawn),·,1,1,-4,-4
SMILES,Cav3 T inh,CYP2C19 act,CYP2C9 activ,CYP2C19 inh,CYP2C9 inh
O=C([C@H](Cc1ccccc1)NS(=O)(=O)c1ccc(Cl)cc1)N1CC[C@@]2(O)CCCC[C@H]2C1,-3.3*,0.6,0.6,40,35
CC(=O)c1cc(C#N)c(SCc2ccncc2)nc1C,0.33,0,0.1,97*,93*
Cc1cccc(C)c1NC(=O)N1CCC(c2nc3ccccc3o2)CC1,-3.2,0.9,0.9,6,14
CC(C)N1CC=C2C(C#N)=C(N)C(C#N)(C#N)C(c3ccccc3)C2C1 (stereo not drawn),-2,1,1,3,4
Cc1[nH]c2ccccc2c1[C@H]1[C@@H](CC#N)C1(C)C,-4.3,0.5,0.7,48,28
COc1ccc(-n2c(SCC(=O)Nc3ccc4c(c3)OCO4)nc3ccccc3c2=O)cc1,-0.46,0.1,0.1,92*,91*
COc1cccc(C2=NOC(C(=O)NCc3cccs3)C2)c1 (stereo not drawn),0.031,0.5,0.3,54*,68*
Cc1noc(C)c1CSc1nnc2ccccn12,1.6,0.8,0.9,22,10
COc1ccc(F)cc1S(=O)(=O)N1CCN(Cc2ccc3c(c2)OCO3)CC1,·,0.4,0.7,56*,28
COc1cc(CNCCSc2nnnn2C)cc(Br)c1OCc1ccc(F)cc1,-1.1,0.2,0.8,76*,18
COCCn1c(SCC(=O)c2[nH]c(C)c(C(C)=O)c2C)nc2ccccc21,0.68,0.1,0.2,95*,78*
COc1ccc(NC(=O)CSc2nc3ccccc3c(=O)n2-c2ccc3c(c2)OCO3)c(OC)c1,-0.67,0.9,0.9,7,12
CCCN1CCN(CCCNC(=O)Cn2nc(-c3ccccc3)ccc2=O)CC1,0.67,1,1,-3,2
COc1ccc(N2CCN(c3cc(=O)n(Cc4ccc(F)cc4)c(=O)[nH]3)CC2)cc1,-4.9*,1.1,1.1,-12,-14
Cc1ccc2c(c1)cc(CN(Cc1ccc3c(c1)OCO3)S(=O)(=O)c1ccccc1)c1nnnn12,-1.6,0.2,0.3,80*,69*
COc1cccc(-n2c(SCC(=O)NC(C)(C)C)nnc2-c2ccoc2C)c1,0.4,0.3,0.9,73*,11
N#CC1=C(N)N=C(SCc2ccccc2)C(C(N)=O)C12CCCCC2 (stereo not drawn),-0.074,0.7,1,35,4
Cc1cnc(C(=O)NCCc2ccc(S(=O)(=O)NC(=O)NC3CCCCC3)cc2)cn1,1.3,·,·,·,·
O=C(Nc1ccc(N2CCOCC2)cc1)c1cc2ccccc2o1,-0.022,0.9,0.9,15,15
CC(=O)Nc1cccc(NC(=O)C2CCCN2C(=O)Nc2cccc(C)c2)c1 (stereo not drawn),0.29,1.1,1,-6,-4
COc1ccc(OCC(=O)Nc2cccc(-c3nc4ccccc4o3)c2)cc1,0.29,0.6,0.7,38,34
COc1ccc(/C=C2/C(=O)ON=C2c2ccccc2)cc1OC,0.95,1.1,1.1,-6,-9
CCOC(=O)c1c(-c2cccs2)csc1NC(=O)COC(=O)c1c(C)noc1C,-1.3,0.5,0.1,46,87*
CC1CCCC(C)N1C(=O)Cn1c(SCC(=O)NCc2ccc3c(c2)OCO3)nc2ccccc21 (stereo not drawn),-1.4,0.4,0.1,64*,90*
NC(=O)C1=C[C@@H](c2csc3ccccc23)C[C@@H](OCCCCO)O1,1.2,·,·,·,·
COc1cccc(CN(CC(=O)NC2CCCC2)C(=O)Cn2nnc(-c3cccs3)n2)c1,-0.98,0.3,0,66*,97*
